Laboratory results from PubChem BioAssay.

These compounds were tested on Plasmodium falciparum Sir2 (PF13_0152, Sir2A) (assay: Plasmodium falciparum Sir2A binding compounds – biochemical, small-molecule microarray, 635 nm fluorescence, primary screen (AID 1098;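 note: score merges spot fluorescence intensity with its signal-to-noise ratio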)). Conditions: fluorescence 635 nm, higher = more signal.

SMILES | composite z-score
CCOC(=O)C[C@H]1[C@H](OC(=O)c2ccccc2-c2ccccc2)[C@@H](NC(=O)c2ccccc2)c2cc(OCCCO)ccc2N1C(=O)Cc1ccc(OC)cc1 | 0.0521
C=CCC(OC(C)=O)[C@@H]1[C@@H](N(Cc2ccc(-c3cccc(C(F)(F)F)c3)o2)C(=O)c2cccc3ccccc23)c2cc(OCCCO)ccc2N1C(=O)c1ccc(-c2ccccc2)cc1 (stereo not given in full) | 0.295
C[C@H]1ON(c2ccccc2)[C@@H](c2ccccc2)[C@@H]1C(=O)N1C(=O)OC[C@@H]1c1ccccc1 | 0.0672
COCCOC(=O)N1C(=O)[C@@]2(c3cc(C#CCNC(N)=O)ccc31)[C@H](C(N)=O)[C@H]1C(=O)O[C@H](c3ccccc3)[C@H](c3ccccc3)N1[C@@H]2c1ccc(OCCO)cc1 | 1.05
CCCC=C(CCC)[C@@H](NS(=O)(=O)c1cccc2cccnc12)c1ccc(C(=O)OC)cc1 | 0.817
CCOC(=O)C1=CC[C@@H](c2ccccc2)N(S(=O)(=O)c2ccc(C)cc2)[C@H]1C=C(C)C | 0.625
C#CCNS(=O)(=O)N(C)C | 0.365
O=C1O[C@H](c2ccccc2)[C@H](c2ccccc2)N2[C@H]1[C@@H](C(=O)N1CCN(c3ncccn3)CC1)[C@]1(C(=O)Nc3ccc(C#CCCO)cc31)[C@H]2c1ccc(OCCO)cc1 | 1.66
COCCOC(=O)N1C(=O)[C@@]2(c3cc(C#CC4(O)CCCCCC4)ccc31)[C@H](C(=O)N1CCN(c3ncccn3)CC1)[C@H]1C(=O)O[C@H](c3ccccc3)[C@H](c3ccccc3)N1[C@@H]2c1ccc(O)cc1 | 1.27
Cc1cc(C)c(C(O)C2C=CC3C(=O)N(c4ccccc4)C(=O)C3N2Nc2ccc([N+](=O)[O-])cc2)c(C)c1 (stereo not given) | 1.55
Cc1ccc(S[C@]2(C(=O)O)CC(=O)N(C3CCCCC3)[C@@H]2c2ccc(CO)cc2)cc1 | 1.37
CCOc1cc(C(O)C2C=CC3C(=O)NC(=O)C3N2Nc2ccccn2)ccc1O (stereo not given) | 0.38
CC(=O)NCCCC[C@@H]1NC(=O)[C@@H]2C[C@H](C(=O)NCCCC[N+](C)(C)C)[C@H](c3cccc(OCCO)c3)N2C1=O | 1.08
COc1ccc([Si](C)(C)[C@@H]2[C@@H](CC(=O)N(CCO)Cc3ccccc3)O[C@]3(C(=O)N(Cc4ccc(N5CCOC5=O)cc4)c4ccccc43)[C@H]2C)cc1 | 0.851
COC(=O)[C@]1(Cc2ccccc2CN=[N+]=[N-])N=C(c2ccc(OCCCO)cc2)O[C@@H]1c1ccccc1CN=[N+]=[N-] | 1.14
CN(C)C(=O)[C@]1(Cc2ccccc2N=[N+]=[N-])N=C(c2ccc(OCCCO)cc2)O[C@@H]1c1ccccc1CN=[N+]=[N-] | 0.43
CC(C)(C)OC(=O)CC[C@@]1(C(=O)N2CCCCC2)N=C(c2ccc(OCCCO)cc2)O[C@@H]1c1ccccc1CN=[N+]=[N-] | 1.24
CCN(CC)c1ccc(N2CC=CC34O[C@@H]5/C=C\CCCOC(=O)C5[C@H]3C(=O)N(CCCCCO)[C@@H]4C2=O)cc1 (stereo not given in full) | 0.643

SMILES | composite z-score
[N-]=[N+]=Nc1ccccc1C[C@]1(C(=O)NCCN2CCOCC2)N=C(c2ccc(OCCCO)cc2)O[C@H]1c1ccccc1N=[N+]=[N-] | 1.15
COC(=O)[C@]1(Cc2ccccc2CN=[N+]=[N-])N=C(c2ccc(OCCCO)cc2)O[C@@H]1c1ccccc1 | 1.15
COCCOC(=O)N1C(=O)[C@@]2(c3cc(C#Cc4ccc(OC)cc4)ccc31)[C@H](C(=O)N1CCc3cc(OC)c(OC)cc3C1)[C@H]1C(=O)O[C@H](c3ccccc3)[C@H](c3ccccc3)N1[C@@H]2c1ccc(O)cc1 | 0.404
COCCOC(=O)N1C(=O)[C@@]2(c3cc(C#CCCO)ccc31)[C@H](C(=O)NC[C@H](O)c1ccccc1)[C@H]1C(=O)O[C@H](c3ccccc3)[C@H](c3ccccc3)N1[C@@H]2c1ccccc1OCCO | 0.506
COc1ccccc1CN1C(=O)c2ccccc2[C@@H](C(=O)NCC(C)C)[C@@H]1c1ccc(CO)cc1 | 1.05
C=CCN1C(=O)[C@@]2(O[C@@H](CCn3cc([C@H](O)c4ccccc4)nn3)[C@H]([Si](C)(C)c3ccc(OC)cc3)[C@H]2C)c2cc(NC(=O)c3ccc(OC)cc3)ccc21 | 0.185
O=C(O)[C@]1(CCS(=O)(=O)c2ccccc2)N=C(c2ccc(OCCCO)cc2)O[C@@H]1c1ccccc1 | 0.74
CN(C)CCCN1C(=O)[C@@]2(Cc3ccccc31)c1ccccc1C(=O)N(Cc1ccccc1)[C@H]2c1ccc(CO)cc1 | 0.74
COC(=O)C(CC#Cc1ccc2c(c1)[C@]1(C(=O)N2)[C@H](c2ccc(O)cc2)N2[C@H](c3ccccc3)[C@H](c3ccccc3)OC(=O)[C@H]2[C@@H]1C(N)=O)C(=O)OC | -0.532
O=C1C2C=CC(C(O)c3ccc(Br)cc3)N(Nc3ccccc3)C2C(=O)N1c1ccccc1 (stereo not given) | 0.489
O=C(O)[C@@]1(Cc2ccccc2)COC(c2ccc(OCCCO)cc2)=N1 | 1.01
COC(=O)c1ccc(OC)c(/C=C\CC(CCc2ccccc2)OC(=O)c2ccncc2)c1 (stereo not given) | -0.734
COC(=O)[C@@]1(Cc2ccc(OC)cc2)[C@H]2c3cc(C(=O)N4CCCC4)n(CCc4ccc(O)c(OC)c4)c3C[C@H]2CN1C(=O)c1ccccc1 | -0.0995
C[N+](C)(C)CCCC[C@@H]1NC(=O)[C@H]2C[C@@H](C(=O)NCCCCCCN)[C@@H](c3cccc(OCCO)c3)N2C1=O | 1.56
COC(=O)[C@]1(Cc2ccccc2N=[N+]=[N-])N=C(c2ccc(OCCCO)cc2)O[C@@H]1c1ccccc1 | 1.12
CC(C)N1C(=O)c2ccccc2[C@](C)(C(=O)O)[C@@H]1c1ccc(CO)cc1 | 0.738
COc1ccc(C(=O)Nc2ccc3c(c2)[C@]2(O[C@@H](CCO)[C@H]([Si](C)(C)c4ccc(OC)cc4)[C@H]2C)C(=O)N3Cc2ccccc2)cc1 | 0.663
